Measured values taken from PubChem BioAssay AID1159580 (chemical genetic matrix, 2015).
Screen size: about 5,500 compounds; about 2,000 (36%) were called active. About 18% were inconclusive and are not listed. Rule as the data show it: active = normalized growth mostly below about 0.91 (no sharp cut-off); inconclusive = no clear call, values can overlap the other calls; inactive = mostly above about 0.92. The list shows a part of the results.

Test: chemical genetic growth profiling, strain panel (AID 1159580);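 also: tested at 20 µM; growth read once vehicle control cultures reached saturation at 30 °C; 1 = growth at the plate median or of vehicle wells; lower values mean less growth of the strain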
Settings: growth OD

Measured: normalized growth

CC12CCC3C(CC3(C)C)C(C)(CCC1=O)O2 (configuration not stated)
inactive: S. cerevisiae deletion strains, locus YJR043C, strain POL32, active compounds read low 1.01 | S. cerevisiae deletion strains, locus YJR066W, strain TOR1, active compounds read low 0.988 | S. cerevisiae deletion strains, locus YKL009W, strain mrt4, active compounds read low 1.03 | S. cerevisiae deletion strains, locus YKL068W, active compounds read low 1.01 | S. cerevisiae deletion strains, locus YKL085W, strain MDH1 (second series), active compounds read low 1.01 | S. cerevisiae deletion strains, locus YKL085W, strain MDH1, active compounds read low 1.01 | S. cerevisiae deletion strains, locus YKL160W, strain elf1, active compounds read low 1.03 | S. cerevisiae deletion strains, locus YKL190W, strain CNB1, active compounds read low 1.01 | S. cerevisiae deletion strains, locus YKR001C, strain vps1, active compounds read low 1.03 | S. cerevisiae deletion strains, locus YKR026C, strain gcn3, active compounds read low 0.994 | S. cerevisiae deletion strains, locus YKR091W, strain srl3, active compounds read low 0.992 | S. cerevisiae deletion strains, locus YLL001W, strain dnm1, active compounds read low 1.01 | S. cerevisiae deletion strains, locus YLL026W, active compounds read low 0.997 | S. cerevisiae deletion strains, locus YLL041C, strain sdh2, active compounds read low 0.992 | S. cerevisiae deletion strains, locus YLR027C, strain aat2, active compounds read low 1.01 | S. cerevisiae deletion strains, locus YLR039C, strain RIC1, active compounds read low 1.08 | S. cerevisiae deletion strains, locus YLR058C, strain SHM2, active compounds read low 1.02 | S. cerevisiae deletion strains, locus YLR102C, strain apc9, active compounds read low 1.01 | S. cerevisiae deletion strains, locus YLR113W, strain HOG1, active compounds read low 1.04 | S. cerevisiae deletion strains, locus YLR221C, strain rsa3, active compounds read low 1 | S. cerevisiae deletion strains, locus YLR258W, strain gsy2, active compounds read low 0.99 | S. cerevisiae deletion strains, locus YLR262C, strain YPT6 (second series), active compounds read low 0.992 | S. cerevisiae deletion strains, locus YLR268W, strain sec22, active compounds read low 1.03 | S. cerevisiae deletion strains, locus YLR320W, strain mms22, active compounds read low 0.992 | S. cerevisiae deletion strains, locus YLR330W, strain CHS5, active compounds read low 1.02 | S. cerevisiae deletion strains, locus YLR342W, strain FKS1, active compounds read low 0.992 | S. cerevisiae deletion strains, locus YLR357W, strain rsc2, active compounds read low 1.01 | S. cerevisiae deletion strains, locus YLR370C, strain arc18, active compounds read low 1.03 | S. cerevisiae deletion strains, locus YLR371W, strain rom2, active compounds read low 0.982 | S. cerevisiae deletion strains, locus YLR384C, strain iki3, active compounds read low 1 | S. cerevisiae deletion strains, locus YLR418C, strain cdc73, active compounds read low 1.07 | S. cerevisiae deletion strains, locus YML016C, strain PPZ1, active compounds read low 1.01 | S. cerevisiae deletion strains, locus YML032C, strain rad52, active compounds read low 1.02 | S. cerevisiae deletion strains, locus YML120C, strain ndi1, active compounds read low 1 | S. cerevisiae deletion strains, locus YML124C, strain tub3, active compounds read low 1.02 | S. cerevisiae deletion strains, locus YMR058W, strain fet3, active compounds read low 1.02 | S. cerevisiae deletion strains, locus YMR078C, strain ctf18, active compounds read low 1.01 | S. cerevisiae deletion strains, locus YMR125W, strain sto1, active compounds read low 1.02 | S. cerevisiae deletion strains, locus YMR129W, active compounds read low 0.987 | S. cerevisiae deletion strains, locus YMR205C, strain PFK2, active compounds read low 1.01 | S. cerevisiae deletion strains, locus YMR223W, strain ubp8, active compounds read low 1.03 | S. cerevisiae deletion strains, locus YMR231W, strain pep5, active compounds read low 1.01 | S. cerevisiae deletion strains, locus YMR307W, strain GAS1, active compounds read low 1.02 | S. cerevisiae deletion strains, locus YNL067W, strain RPL9B, active compounds read low 1.03 | S. cerevisiae deletion strains, locus YNL071W, strain lat1, active compounds read low 0.999 | S. cerevisiae deletion strains, locus YNL183C, strain NPR1, active compounds read low 0.999 | S. cerevisiae deletion strains, locus YNL209W, strain ssb2, active compounds read low 0.996 | S. cerevisiae deletion strains, locus YNL233W, strain BNI4, active compounds read low 1.04 | S. cerevisiae deletion strains, locus YNL248C, strain rpa49, active compounds read low 1.04 | S. cerevisiae deletion strains, locus YNL250W, strain rad50, active compounds read low 1.05 | S. cerevisiae deletion strains, locus YNL271C, strain bni1, active compounds read low 1.02 | S. cerevisiae deletion strains, locus YNL298W, strain CLA4, active compounds read low 1.02 | S. cerevisiae deletion strains, locus YNL307C, strain MCK1, active compounds read low 1.03 | S. cerevisiae deletion strains, locus YNL322C, strain KRE1 (second series), active compounds read low 0.985 | S. cerevisiae deletion strains, locus YNL322C, strain KRE1, active compounds read low 1.01 | S. cerevisiae deletion strains, locus YNR049C, strain mso1, active compounds read low 0.999 | S. cerevisiae deletion strains, locus YNR052C, strain pop2, active compounds read low 1.04 | S. cerevisiae deletion strains, locus YOL006C, strain TOP1, active compounds read low 1.08 | S. cerevisiae deletion strains, locus YOL012C, strain htz1 0.815 | S. cerevisiae deletion strains, locus YOL147C, strain pex11, active compounds read low 0.996 | S. cerevisiae deletion strains, locus YOR001W, strain rrp6, active compounds read low 0.95 | S. cerevisiae deletion strains, locus YOR061W, strain CKA2, active compounds read low 1.01 | S. cerevisiae deletion strains, locus YOR069W, strain VPS5, active compounds read low 1.02 | S. cerevisiae deletion strains, locus YOR070C, strain gyp1, active compounds read low 1.03 | S. cerevisiae deletion strains, locus YOR080W, strain dia2, active compounds read low 0.989 | S. cerevisiae deletion strains, locus YOR083W, strain WHI5, active compounds read low 1.03 | S. cerevisiae deletion strains, locus YOR106W, strain vam3, active compounds read low 0.998 | S. cerevisiae deletion strains, locus YOR136W, strain idh2, active compounds read low 1.01 | S. cerevisiae deletion strains, locus YOR144C, strain elg1, active compounds read low 1.02 | S. cerevisiae deletion strains, locus YOR184W, strain ser1, active compounds read low 0.997 | S. cerevisiae deletion strains, locus YOR231W, strain MKK1, active compounds read low 1.05 | S. cerevisiae deletion strains, locus YOR265W, strain rbl2, active compounds read low 1.02 | S. cerevisiae deletion strains, locus YOR270C, strain vph1, active compounds read low 1.1 | S. cerevisiae deletion strains, locus YOR290C, strain snf2, active compounds read low 0.975 | S. cerevisiae deletion strains, locus YOR316C, strain cot1, active compounds read low 1.02 | S. cerevisiae deletion strains, locus YPL051W, strain arl3, active compounds read low 1 | S. cerevisiae deletion strains, locus YPL055C, strain LGE1, active compounds read low 1.04 | S. cerevisiae deletion strains, locus YPL078C, strain atp4, active compounds read low 1.02 | S. cerevisiae deletion strains, locus YPL106C, strain sse1, active compounds read low 1.01 | S. cerevisiae deletion strains, locus YPL240C, strain hsp82, active compounds read low 0.994 | S. cerevisiae deletion strains, locus YPL256C, strain CLN2, active compounds read low 1.06 | S. cerevisiae deletion strains, locus YPR119W, strain clb2, active compounds read low 1.02 | S. cerevisiae deletion strains, locus YPR141C, strain kar3, active compounds read low 1.01 | S. cerevisiae deletion strains, locus YPR163C, strain tif3, active compounds read low 1.03 | S. cerevisiae deletion strains, locus YPR167C, strain met16, active compounds read low 1.02 | S. cerevisiae deletion strains, strain wtn01, active compounds read low 1.01 | S. cerevisiae strains, strain wild type, active compounds read low 1.03
